# PKA-R2B act = PKA-R2B complex activation; P22694+P31323; PKA-R2B holoenzyme dissociation, Cy5-IP20 fluorescence polarization; R2B truncated from residue 108, S112A mutant; 0% DMSO only, 100% 113 µM cGMP; activation, % at 11.4 µM; 0.079% of 340,000 active;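 active = activation above a cutoff set at the mean over all compounds plus 3 SD, cut at about 18% in these data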;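 note: higher means more holoenzyme dissociation and a rise in polarization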
# Target sequence (P31323 whole entry, looked up, other chains not shown, the tested form may be a part): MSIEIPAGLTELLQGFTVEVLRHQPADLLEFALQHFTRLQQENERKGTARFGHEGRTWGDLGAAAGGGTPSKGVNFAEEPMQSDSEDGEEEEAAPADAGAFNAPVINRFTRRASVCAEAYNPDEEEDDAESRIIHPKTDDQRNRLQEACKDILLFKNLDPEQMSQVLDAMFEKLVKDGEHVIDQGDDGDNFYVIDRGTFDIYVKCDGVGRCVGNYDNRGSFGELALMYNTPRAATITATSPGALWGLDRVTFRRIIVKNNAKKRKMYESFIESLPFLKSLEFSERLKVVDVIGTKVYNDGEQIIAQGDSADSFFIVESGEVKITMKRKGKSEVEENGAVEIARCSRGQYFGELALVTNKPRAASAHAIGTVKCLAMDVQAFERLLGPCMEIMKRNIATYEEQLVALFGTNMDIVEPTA
# MsrA inhibitor = inhibits bovine methionine sulfoxide reductase A; AID 651718; inhibition, % at 15.5 µM; purified bovine MsrA, absorbance read-out; 0.75% of 360,000 active;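 note: 0% = vehicle wells with enzyme and 100% = reference inhibitor wells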
# PKA-R1A activ = activators of PKA-R1A complex. P00514+P68181. PKA-R1A dissociation, Cy5-IP20 fluorescence polarization; scaled: DMSO 0%, 113 µM cGMP 100%. activation, % at 11.4 µM. 0.083% of 340,000 active. AID 504707;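 active = percent activation above the mean of all tested compounds plus 3 SD, cut at about 19% in these data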;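 note: higher means more PKAc released from R1A so a rise in polarization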
# Mot1-301 SUMO = blocks SUMOylation pathway, rescuing yeast Mot1-301 growth; growth rescue, % at 18.8 µM; 1% of 320,000 active; S. cerevisiae Mot1-301 growth rescue, ATP luminescence, 38.5C; percent above DMSO median, 100 means doubled; AID 2716;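 active = every valid replicate shows activation above 250% relative to neutral control wells; inactive = the rest, any valid replicate at or below 250%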;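 note: OY570 slx delta 5 strain wells were the positive control but not used for scaling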
# bovine MsrA act = activates bovine MsrA enzyme; purified bovine MsrA, absorbance read-out; activation, % at 10.6 µM; 0.3% of 360,000 active; in the data active = activation above about 7.5%;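 note: 0% = vehicle and 100% = reference activator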
# MsrA inh confirm = bovine MsrA inhibition, confirmed | AID 651822 | purified bovine MsrA, absorbance read-out | shares compounds with MsrA inhibitor | inhibition, % at 15.5 µM | 41% of 2,300 active;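 note: coupled to thioredoxin reductase with NADPH and selenocystamine and DMSO as substrate; 0% = vehicle only and 100% = full effect of reference inhibitor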
# Starred values were filed as active, the others as inactive; . = not tested or not shown. This is a sample that favours compounds with a hit; in the whole collection about 2% have one here. Cut-off read from the data, not from the text of the source, unless noted: active = inhibition above about 4.5%; inactive = the rest.
SMILES,PKA-R2B act,MsrA inhibitor,PKA-R1A activ,Mot1-301 SUMO,bovine MsrA act,MsrA inh confirm
Cc1nnc(Nc2ccccn2)c2ccccc12,4.1,5.5*,-0.1,803.7,-5.7,1.1
CC1(c2ccc(OC(F)F)cc2)NC(=O)N(CC(=O)Nc2ccccc2)C1=O (stereo not given),2.4,0.6,1.0,186.8,-1.4,.
C[C@H]1[C@H](c2ccccc2)Oc2cccc(N3CCCC3)c2S(=O)(=O)N1Cc1cccc(F)c1,.,-0.4,.,.,.,.
O=C(N/N=C/c1ccc(N2CCOCC2)s1)c1ccccc1Br,-6.4,0.5,1.0,9.6,-4.3,.
CC(=O)c1cccc(Oc2cc(NN3CCCCC3)c([N+](=O)[O-])cc2[N+](=O)[O-])c1,-0.8,17.9*,1.0,-15.9,-4.2,12.0*
CCn1cc(/C=C(\NC(=O)c2ccccc2)C(=O)NCCCN2CCOCC2)c2ccccc21,3.4,4.7*,-6.7,6.6,-3.2,4.2
Cc1cc(=O)oc2c3c(cc(OCC(=O)NCCCn4ccnc4)c12)OC(C)(C)CC3,11.4,0.3,-7.0,-18.2,-1.5,.
CC(C)C[C@H]1COc2c(Cl)cccc2S(=O)(=O)N1Cc1ccc(F)cc1F,.,-0.3,.,.,.,.
Cn1c(SCC(=O)N2CCCC2)nc2c(c1=O)SCC2,2.3,2.0,-4.8,.,-0.8,.
CC1Cc2[nH]c(=S)[nH]c(=O)c2C(c2ccc(F)cc2)O1 (stereo not given),.,-0.2,.,.,-0.9,.
Cc1ccc(S(=O)(=O)N(C)[C@H]2C[C@H]3c4cc(-c5ccc6c(c5)OCO6)ccc4CCN3C[C@H]2[C@H](C)O)cc1,.,1.5,.,.,.,.
O=C(N/C(=C\c1cccnc1)c1nc2ccccc2[nH]1)c1cccc(Br)c1,-3.2,1.9,-8.0,.,-3.3,.
COc1ccccc1NS(=O)(=O)c1cc(NC(=O)CNC(=O)c2cc(C)cc(C)c2)ccc1C,9.1,-1.4,5.0,25.1,-1.3,.
COc1ccc(/C=N/n2c(C3CCCCC3)n[nH]c2=S)c(OC)c1,5.0,8.8*,-2.2,-18.5,0.5,8.6*
COc1ccc(C(=O)NCC2CCN(C(=O)C(=O)c3cccs3)CC2)cc1,.,0.7,.,.,.,.
Nc1ccc2nc(-c3ccccc3)sc2c1,0.9,4.7*,-0.9,64.7,-8.3,3.1
C/C(=C\c1ccc2c(c1)OCO2)C(=O)c1c(C)cc(C)[nH]c1=O,-4.9,5.5*,0.9,-20.6,-6.5,3.3
Cc1ccn2c(=O)c(C(=O)O)cnc2c1,-7.3,4.7*,-0.7,-9.0,-1.8,3.7
COc1ccc(-c2cc(C(=O)N3CCC3)c3ccccc3n2)cc1OC,-4.5,5.4*,2.9,13.4,-3.8,3.1
Cc1[nH]c2ccccc2c1/C=N/NC(=O)CNC(=O)c1ccccc1,-3.3,3.7,-9.5,-15.8,-4.0,.
COCCn1c(=NC(=O)c2ccc3c(c2)OCCO3)sc2cc(S(N)(=O)=O)ccc21,-11.9,6.2*,-11.9,-6.8,-15.2,2.5
CCN1C(=O)/C(=C\c2nc3ccccc3c(=O)n2CC)c2ccccc21,-8.4,4.7*,2.2,-2.3,-10.4,1.1
Nc1[nH]c(C(=O)c2ccccc2)c(-c2cccnc2)c1C(=O)c1ccccc1,.,1.4,.,.,.,.
CN(c1nc2nonc2nc1NC1CC1)C1CCOC1 (stereo not given),-4.5,5.0*,7.8,-8.0,-2.6,1.8
O=C1c2ccccc2NC(c2cc(Cl)cc(Cl)c2O)N1CCc1ccccn1 (stereo not given),.,0.3,.,.,.,.
SMILES,PKA-R2B act,MsrA inhibitor,PKA-R1A activ,Mot1-301 SUMO,bovine MsrA act,MsrA inh confirm
CN(CCC#N)C(=O)CSc1ncnc2sc(-c3ccccc3)cc12,-9.2,0.9,1.8,-20.3,-5.0,.
O=C(Cn1nc2ccccc2n1)N/N=C/c1cc([N+](=O)[O-])ccc1O,0.2,4.7*,-7.8,6.7,-3.7,4.4
O=C(N/C=N/OCc1ccc(Cl)cc1Cl)NOCc1ncc(C(F)(F)F)cc1Cl,-6.6,15.3*,-13.0,-11.0,0.3,10.8*
Cn1c(=O)n(C)c2cc(/C=N/NC(N)=S)ccc21,-5.0,5.5*,-13.9,-2.2,-8.3,4.8*
C/C(=C\c1ccc(C)o1)C(=O)c1c(C)cc(C)[nH]c1=O,-7.7,7.3*,5.2,-1.1,-7.5,3.6
N#C/C(=C(/O)CSc1ccccc1C(=O)O)c1nc2ccccc2s1,-2.2,7.1*,-14.9,8.2,-4.5,7.1*
COC(=O)C1=C(C)N(C)C(=NCc2ccccc2)NC1c1ccccc1 (stereo not given),.,-0.2,.,.,.,.
Cc1ccc(-c2n[nH]c(=S)n2/N=C/c2sccc2C)cc1,-4.5,4.7*,-2.6,-17.7,1.4,2.6
Cn1c(/C=N/O)nc2ccccc21,-8.1,2.8,5.0,-16.5,-1.7,.
CCc1ccc(C(=O)NNC(=S)Nc2ccc(S(N)(=O)=O)cc2)s1,-8.2,4.9*,-14.0,-18.9,2.3,2.2
N#C/C(=C\Nc1ccccc1O)c1nc2ccccc2o1,5.1,9.7*,-8.7,12.2,-11.8,7.7*
CC1(CC(=O)N/N=C/c2cc(Br)c(O)cc2O)OCCO1,2.8,6.1*,-12.7,-1.2,-11.0,5.3*
CCC/C=C/c1ccc(CN2C(C(C)C)C(=O)N(Cc3cn(CC4CCCCC4)nn3)CCS2(=O)=O)cc1 (stereo not given),-12.5,0.6,-0.2,.,0.1,.
COCc1[nH]nc2c1C(c1ccc(Br)cc1)N(c1ccc(OC)cc1)C2=O (stereo not given),.,0.9,.,.,.,.
O=C(NC1=NCCS1)c1ccc(C(F)(F)F)cc1,8.7,0.7,-5.0,-10.7,0.1,.
Cc1ccc(-c2cc(NC(=O)Cc3c[nH]c4ccccc34)ccc2N(C)c2cccnc2)cc1,.,0.8,.,.,.,.
Cc1ccc(Cc2c(-c3cccc(Br)c3)nc3c4ccccc4ccn23)cc1,.,-0.4,.,.,.,.
COC(=O)C1=CNC=C(C(=O)OC)C1c1cccc(OC)c1,-3.4,0.2,-1.2,-7.1,-4.1,.
COC(=O)C1=C(C)N(CC(C)C)C(=S)NC1c1cccc(OC)c1 (stereo not given),.,0.4,.,.,.,.
Cc1[nH]c2ccccc2c1CC(=O)Nc1ccc(Nc2ccccc2)cc1,.,1.4,.,.,.,.
Cc1cc(C)nc(Nc2ncc(O)n2-c2ccc(C)c(C)c2)n1,4.9,8.0*,-8.3,-1.5,-1.0,6.6*
Cc1ccc(/C=N\Nc2cn[nH]c(=O)c2Cl)cc1,-11.0,7.8*,-1.7,12.1,-5.7,6.6*
CCCCCC(=O)N1C[C@@H](n2cc(COC(=O)c3ccccc3)nn2)[C@H](O)C[C@@H]1c1ccc(C)cc1,5.9,2.9,3.1,.,-4.3,.
COC(=O)[C@]12C[C@H](CC(=O)N3CCC(c4ccccc4)CC3)C(=O)N(CCC3=CCCCC3)C1=C[C@H](C(C)(C)C)O[C@@H]2C,.,0.5,.,.,.,.
COC(=O)Cc1nnn2c1[C@H](C)[C@H](c1cccc(OC)c1OC)OCC2,.,-0.1,.,.,.,.
CC(=O)c1ccc(N2CCN(C(=O)c3ccc(Cn4c(=S)[nH]c5ccc(N6CCOCC6)cc5c4=O)cc3)CC2)cc1,-12.1,5.0*,-10.4,1.7,-5.2,4.8*
